Laboratory results: the supplement of paper PMC10849652
Of roughly 7,900 targets only a part is listed; those with a hit were picked by preference. About 0.6% of all pairs of compound and target were hits.

Experiments:
Assay in all cases: log2 fold change, soluble protein after heating vs DMSO (PISA); higher = thermal stabilisation; K562 cells, 10 uM, 30 min; active = over 0.2 and 3.5 SD of the protein, either way, in both replicates (recomputed)
erlotinib = compound: C#Cc1cccc(Nc2ncnc3cc(OCCOC)c(OCCOC)cc23)c1 [erlotinib]
Method in brief: (§1)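 Thermal stability values are relative to control samples and come from duplicates. They are expressed as log2 fold changes. For measurement, K562 cells (2×10^6 cells/mL) received 10 μM compound for 30 min, and aliquots were heated for 3 min over 48°C-58°C, pooled, and extracted at 4°C in PBS with 0.5% NP-40. Soluble protein, the supernatant after 21,000xg for 90 min, was quantified by TMTpro 16plex LC-MS/MS with equalised channel sums.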

[1] = compound: C/C(=N\NC(=O)C1=CC(=CC=C1)S(=O)(=O)N2CCOCC2)/C3=C(C=CC(=C3)Cl)O
Method in brief: as §1

[2] = compound: C1=CC(=C(C=C1Cl)C2=NC3=NC=CN=C3C(=N2)NC4=CC=NC=C4)F
Method in brief: as §1

[3] = compound: C1=CC(=CC=C1C2=NC3=C(N2)C=C(C=C3)C(=O)N)OC4=CC=C(C=C4)Cl
Method in brief: as §1

[4] = compound: C1=CC2=C(C=CC(=C2)/C=C\3/C(=O)NC(=NCC4=CC=CS4)S3)N=C1
Method in brief: as §1

[5] = compound: C1=CC2=NC=CN=C2C=C1/C=C/3\C(=O)NC(=O)S3
Method in brief: as §1

[6] = compound: C1=CC=C(C=C1)C2=NC(=C(N2)C3=CC=NC=C3)C4=CC(=C(C=C4)Cl)O
Method in brief: as §1

[7] = compound: C1=CC=C2C(=C1)C3=NNC4=CC=CC(=C43)C2=O
Method in brief: as §1

[8] = compound: C1CCN(C1)C(=O)NC2=CC=CC(=C2)NC3=NC=C(C(=N3)NCCC4=CN=CN4)Br
Method in brief: as §1

[9] = compound: C1CN(CCC1(CC2=CC=C(C=C2)Cl)N)C3=NC=NC4=C3C=CN4
Method in brief: as §1

Measured: log2 fold change

RAP2C (UniProt Q9Y3L5)
inactive: erlotinib 0.021 | [1] 0.119 | [2] 0.205 | [3] 0.01 | [4] -0.097 | [5] 0.026 | [6] 0.026 | [7] 0.167 | [8] -0.008 | [9] 0.034

RPS3 (UniProt P23396)
inactive: erlotinib -0.136 | [1] -0.072 | [2] -0.224 | [3] 0.061 | [4] -0.026 | [5] -0.027 | [6] -0.073 | [7] -0.03 | [8] 0.093 | [9] -0.156

RPS21 (UniProt P63220)
inactive: erlotinib -0.045 | [1] -0.062 | [2] -0.071 | [3] 0.017 | [4] -0.056 | [5] 0.079 | [6] -0.066 | [7] -0.027 | [8] 0.033 | [9] 0.017

RBM48 isoform 2 (UniProt Q5RL73)
Sequence of UniProt Q5RL73 (Q5RL73 whole entry, looked up): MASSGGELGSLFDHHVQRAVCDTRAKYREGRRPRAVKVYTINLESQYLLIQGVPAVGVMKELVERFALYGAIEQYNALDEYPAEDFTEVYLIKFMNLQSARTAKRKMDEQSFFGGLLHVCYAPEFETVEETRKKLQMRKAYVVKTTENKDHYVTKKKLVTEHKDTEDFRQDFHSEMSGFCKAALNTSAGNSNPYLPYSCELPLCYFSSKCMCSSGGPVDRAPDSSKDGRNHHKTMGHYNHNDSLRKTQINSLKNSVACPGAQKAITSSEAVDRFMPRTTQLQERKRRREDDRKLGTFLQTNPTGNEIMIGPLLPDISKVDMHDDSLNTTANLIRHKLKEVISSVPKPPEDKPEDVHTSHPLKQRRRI
inactive: erlotinib -0.048 | [1] 0.017 | [2] -0.065 | [3] -0.026 | [4] 0.053 | [5] 0.055 | [6] -0.144 | [7] 0.042 | [8] 0.118 | [9] -0.115

RPS6KA1 isoform 2 (UniProt Q15418)
inactive: erlotinib -0.032 | [1] 0.104 | [2] -0.082 | [3] 0.107 | [4] 0.034 | [5] 0.039 | [6] -0.135 | [8] -0.093 | [9] 0.023
active: [7] -0.377

SETMAR (UniProt Q53H47)
Sequence of UniProt Q53H47 (Q53H47 whole entry, looked up): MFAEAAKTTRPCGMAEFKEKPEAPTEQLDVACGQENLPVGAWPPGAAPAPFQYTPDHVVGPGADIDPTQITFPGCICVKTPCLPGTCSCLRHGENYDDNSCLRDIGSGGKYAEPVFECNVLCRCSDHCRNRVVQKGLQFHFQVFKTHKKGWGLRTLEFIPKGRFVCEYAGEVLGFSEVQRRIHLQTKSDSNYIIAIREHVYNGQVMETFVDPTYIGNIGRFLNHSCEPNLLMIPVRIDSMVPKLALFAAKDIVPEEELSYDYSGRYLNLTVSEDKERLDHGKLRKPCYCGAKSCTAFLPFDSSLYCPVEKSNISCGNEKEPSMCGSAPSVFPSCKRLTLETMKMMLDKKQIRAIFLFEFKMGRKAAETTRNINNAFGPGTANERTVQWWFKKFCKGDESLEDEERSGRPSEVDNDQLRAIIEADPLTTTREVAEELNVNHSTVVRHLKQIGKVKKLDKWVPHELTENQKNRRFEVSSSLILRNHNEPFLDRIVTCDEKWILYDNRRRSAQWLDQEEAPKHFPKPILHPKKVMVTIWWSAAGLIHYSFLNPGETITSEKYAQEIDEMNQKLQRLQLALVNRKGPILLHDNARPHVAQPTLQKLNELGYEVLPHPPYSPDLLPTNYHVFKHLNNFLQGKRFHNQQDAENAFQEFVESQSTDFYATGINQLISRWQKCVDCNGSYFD
inactive: erlotinib 0.004 | [1] -0.044 | [2] 0.046 | [3] -0.018 | [4] 0.133 | [5] -0.029 | [6] -0.01 | [7] 0.008 | [8] -0.031 | [9] -0.248

SH3PXD2B (UniProt A1X283)
inactive: erlotinib 0 | [1] -0.036 | [2] -0.013 | [3] -0.153 | [4] 0.04 | [5] -0.012 | [7] 0.04 | [8] -0.034 | [9] 0.132

RAC3 (UniProt P60763)
inactive: erlotinib 0.05 | [1] -0.016 | [2] 0.029 | [3] -0.042 | [4] 0.009 | [5] 0.02 | [6] -0.009 | [7] -0.09 | [8] -0.007 | [9] 0.005

SCYL3 isoform 2 (UniProt Q8IZE3)
Sequence of UniProt Q8IZE3 (Q8IZE3 whole entry, looked up): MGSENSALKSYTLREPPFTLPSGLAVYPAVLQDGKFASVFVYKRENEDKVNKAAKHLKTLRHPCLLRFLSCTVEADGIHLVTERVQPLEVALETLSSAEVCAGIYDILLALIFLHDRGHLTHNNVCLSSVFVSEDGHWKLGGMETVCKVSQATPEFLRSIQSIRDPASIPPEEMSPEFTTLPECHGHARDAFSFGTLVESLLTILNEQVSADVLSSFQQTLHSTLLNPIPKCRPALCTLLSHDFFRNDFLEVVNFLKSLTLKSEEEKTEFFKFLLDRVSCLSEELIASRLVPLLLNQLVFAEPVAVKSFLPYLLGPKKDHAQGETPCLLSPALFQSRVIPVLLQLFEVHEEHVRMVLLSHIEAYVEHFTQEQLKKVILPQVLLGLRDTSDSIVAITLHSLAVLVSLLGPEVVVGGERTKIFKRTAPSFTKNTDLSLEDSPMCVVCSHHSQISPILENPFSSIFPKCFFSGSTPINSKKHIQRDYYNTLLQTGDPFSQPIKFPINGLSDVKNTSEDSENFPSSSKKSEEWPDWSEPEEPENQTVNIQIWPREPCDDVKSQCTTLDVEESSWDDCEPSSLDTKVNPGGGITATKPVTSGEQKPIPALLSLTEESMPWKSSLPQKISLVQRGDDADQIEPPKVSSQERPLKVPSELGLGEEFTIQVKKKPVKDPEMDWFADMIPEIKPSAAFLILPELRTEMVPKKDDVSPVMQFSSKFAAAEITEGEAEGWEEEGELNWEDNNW
inactive: erlotinib 0.046 | [1] 0.055 | [2] 0.07 | [3] -0.05 | [4] 0.068 | [5] -0.024 | [6] 0.058 | [7] 0.014 | [8] 0.093 | [9] 0.123

SLC12A9 (UniProt Q9BXP2)
inactive: erlotinib 0.023 | [1] 0.03 | [2] 0.039 | [3] -0.013 | [4] -0.04 | [5] 0.021 | [6] 0.016 | [7] -0.015 | [8] -0.019 | [9] -0.012

RPS15 (UniProt P62841)
inactive: erlotinib -0.173 | [1] -0.259 | [2] -0.208 | [3] 0.016 | [4] 0.028 | [5] -0.092 | [6] 0.036 | [7] -0.131 | [8] 0.188 | [9] -0.138

SEPTIN5 (UniProt Q99719)
inactive: erlotinib 0.009 | [1] 0.014 | [2] 0.021 | [3] 0.006 | [4] 0.004 | [5] 0.019 | [6] -0.011 | [7] 0.015 | [8] -0.012 | [9] 0.039

RNF2 (UniProt Q99496)
Sequence of UniProt Q99496 (Q99496 whole entry, looked up): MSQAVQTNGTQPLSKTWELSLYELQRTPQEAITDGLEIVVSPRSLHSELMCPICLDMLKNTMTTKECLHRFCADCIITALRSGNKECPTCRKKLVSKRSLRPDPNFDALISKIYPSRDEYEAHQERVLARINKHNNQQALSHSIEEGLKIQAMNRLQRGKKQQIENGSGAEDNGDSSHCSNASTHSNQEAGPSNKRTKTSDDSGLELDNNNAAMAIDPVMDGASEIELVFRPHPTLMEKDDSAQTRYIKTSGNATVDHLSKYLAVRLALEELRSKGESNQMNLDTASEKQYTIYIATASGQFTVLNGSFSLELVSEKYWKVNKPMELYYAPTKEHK
inactive: erlotinib -0.014 | [1] 0.116 | [2] -0.013 | [3] -0.231 | [4] -0.057 | [5] -0.004 | [7] -0.053 | [8] -0.103 | [9] -0.006

RSL1D1 (UniProt O76021)
inactive: erlotinib -0.115 | [1] -0.156 | [2] -0.504 | [3] 0.073 | [4] -0.054 | [5] 0.057 | [6] -0.141 | [7] -0.086 | [8] 0.016 | [9] -0.193

RABGAP1L isoform 5 (UniProt Q5R372)
inactive: erlotinib 0.114 | [1] 0.043 | [2] -0.076 | [3] 0.089 | [4] -0.007 | [5] 0.045 | [7] -0.097 | [8] 0.023 | [9] 0.016

RGS10 (UniProt O43665)
inactive: erlotinib -0.044 | [1] 0.048 | [2] 0.076 | [3] 0.009 | [4] -0.03 | [5] 0.002 | [6] 0.073 | [7] -0.015 | [8] -0.069 | [9] 0.036

RIC8A isoform 3 (UniProt Q9NPQ8)
inactive: erlotinib 0.063 | [1] 0.114 | [2] 0 | [3] -0.031 | [4] 0.114 | [5] -0.052 | [6] 0.005 | [7] -0.021 | [8] -0.071 | [9] -0.057

RFC3 (UniProt P40938)
inactive: erlotinib -0.04 | [1] 0.108 | [2] 0.033 | [3] 0.005 | [4] 0.066 | [5] 0.007 | [6] 0.046 | [7] 0.046 | [8] -0.06 | [9] 0.054

RAB3IL1 (UniProt E9PK89)
inactive: erlotinib -0.238 | [1] -0.055 | [2] 0.116 | [3] -0.001 | [4] 0.058 | [5] 0.104 | [6] -0.028 | [7] 0.197 | [8] -0.162 | [9] 0.004

SIK3 (UniProt H0Y4E8)
inactive: erlotinib -0.074 | [1] 0.045 | [3] 0.094 | [4] 0.074 | [6] -0.163 | [7] -0.099 | [8] 0.051 | [9] 0.15

S100A10 (UniProt P60903)
Sequence of UniProt P60903 (P60903 whole entry, looked up): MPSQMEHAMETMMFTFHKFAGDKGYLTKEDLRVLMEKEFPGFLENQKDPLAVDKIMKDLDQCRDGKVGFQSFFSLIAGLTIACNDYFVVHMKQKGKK
inactive: [1] 0.122 | [4] 0.194 | [5] 0.052 | [7] -0.096 | [8] -0.042 | [9] -0.013

RICTOR isoform 3 (UniProt Q6R327)
inactive: erlotinib 0.116 | [1] 0.025 | [2] -0.067 | [3] 0.36 | [4] -0.031 | [7] -0.136 | [8] 0.054 | [9] -0.001

RCOR3 isoform 3 (UniProt Q9P2K3)
inactive: erlotinib 0.116 | [1] 0.084 | [3] -0.008 | [4] 0.022 | [5] -0.01 | [6] -0.011 | [7] 0.018 | [8] -0.003 | [9] 0.057

SHROOM2 (UniProt Q13796)
inactive: erlotinib 0.266 | [2] 0.095 | [3] -0.361 | [4] 0.069 | [5] -0.021 | [7] 0.013 | [8] -0.027 | [9] 0.303
active: [1] -1.03

SCLT1 (UniProt Q96NL6)
inactive: [5] -0.002 | [8] -0.088 | [9] 0.051

RBMY1E (UniProt A6NEQ0)
Sequence of UniProt A6NEQ0 (A6NEQ0 whole entry, looked up): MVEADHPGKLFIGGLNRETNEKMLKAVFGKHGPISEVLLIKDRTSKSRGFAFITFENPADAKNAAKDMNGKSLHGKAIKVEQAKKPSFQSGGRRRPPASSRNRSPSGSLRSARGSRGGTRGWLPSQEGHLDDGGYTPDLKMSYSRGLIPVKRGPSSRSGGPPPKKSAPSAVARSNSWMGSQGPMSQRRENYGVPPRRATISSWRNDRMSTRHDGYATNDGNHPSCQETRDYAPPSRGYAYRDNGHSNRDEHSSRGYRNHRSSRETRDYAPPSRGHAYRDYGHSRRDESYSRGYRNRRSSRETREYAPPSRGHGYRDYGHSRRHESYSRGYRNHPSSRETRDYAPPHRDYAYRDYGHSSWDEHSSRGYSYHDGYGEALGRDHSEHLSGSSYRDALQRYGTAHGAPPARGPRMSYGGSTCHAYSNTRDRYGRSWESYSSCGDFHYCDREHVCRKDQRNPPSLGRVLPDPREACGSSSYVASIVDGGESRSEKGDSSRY
inactive: erlotinib -0.238 | [3] 0.06 | [5] -0.003 | [6] -0.044 | [8] -0.072 | [9] -0.099

RAD50, A0A494C0Y7
inactive: [1] -0.029 | [4] 0.049 | [5] -0.077 | [6] -0.111 | [7] 0.048 | [8] -0.033 | [9] 0.143

RMDN2 isoform 2 (UniProt Q96LZ7)
inactive: [6] 0.088

RAB3D (UniProt O95716)
Sequence of UniProt O95716 (O95716 whole entry, looked up): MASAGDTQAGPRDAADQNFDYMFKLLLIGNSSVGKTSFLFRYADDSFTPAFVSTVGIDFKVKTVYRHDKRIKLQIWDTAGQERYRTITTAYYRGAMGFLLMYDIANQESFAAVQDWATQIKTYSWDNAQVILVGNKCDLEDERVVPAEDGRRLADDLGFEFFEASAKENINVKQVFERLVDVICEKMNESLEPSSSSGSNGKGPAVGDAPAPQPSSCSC
inactive: erlotinib -0.094 | [1] 0.036 | [3] -0.141 | [4] -0.055 | [5] 0.006 | [6] -0.145 | [7] -0.058 | [8] 0.007 | [9] 0.036

RPS3A (UniProt D6R9B6)
inactive: [1] -0.359 | [4] 0.198 | [7] -0.243 | [8] 0.303 | [9] 0.034

RPS3 (UniProt E9PJN9)
inactive: [6] 0.203 | [8] 0.021 | [9] -0.151

RELA (UniProt Q04206)
inactive: [1] 0.034 | [2] 0.003 | [3] -0.011 | [4] -0.007 | [5] 0.014 | [6] -0.002 | [7] 0.004 | [8] -0.022 | [9] 0.011

RAPGEF4 (UniProt Q8WZA2)
Sequence of UniProt Q8WZA2 (Q8WZA2 whole entry, looked up): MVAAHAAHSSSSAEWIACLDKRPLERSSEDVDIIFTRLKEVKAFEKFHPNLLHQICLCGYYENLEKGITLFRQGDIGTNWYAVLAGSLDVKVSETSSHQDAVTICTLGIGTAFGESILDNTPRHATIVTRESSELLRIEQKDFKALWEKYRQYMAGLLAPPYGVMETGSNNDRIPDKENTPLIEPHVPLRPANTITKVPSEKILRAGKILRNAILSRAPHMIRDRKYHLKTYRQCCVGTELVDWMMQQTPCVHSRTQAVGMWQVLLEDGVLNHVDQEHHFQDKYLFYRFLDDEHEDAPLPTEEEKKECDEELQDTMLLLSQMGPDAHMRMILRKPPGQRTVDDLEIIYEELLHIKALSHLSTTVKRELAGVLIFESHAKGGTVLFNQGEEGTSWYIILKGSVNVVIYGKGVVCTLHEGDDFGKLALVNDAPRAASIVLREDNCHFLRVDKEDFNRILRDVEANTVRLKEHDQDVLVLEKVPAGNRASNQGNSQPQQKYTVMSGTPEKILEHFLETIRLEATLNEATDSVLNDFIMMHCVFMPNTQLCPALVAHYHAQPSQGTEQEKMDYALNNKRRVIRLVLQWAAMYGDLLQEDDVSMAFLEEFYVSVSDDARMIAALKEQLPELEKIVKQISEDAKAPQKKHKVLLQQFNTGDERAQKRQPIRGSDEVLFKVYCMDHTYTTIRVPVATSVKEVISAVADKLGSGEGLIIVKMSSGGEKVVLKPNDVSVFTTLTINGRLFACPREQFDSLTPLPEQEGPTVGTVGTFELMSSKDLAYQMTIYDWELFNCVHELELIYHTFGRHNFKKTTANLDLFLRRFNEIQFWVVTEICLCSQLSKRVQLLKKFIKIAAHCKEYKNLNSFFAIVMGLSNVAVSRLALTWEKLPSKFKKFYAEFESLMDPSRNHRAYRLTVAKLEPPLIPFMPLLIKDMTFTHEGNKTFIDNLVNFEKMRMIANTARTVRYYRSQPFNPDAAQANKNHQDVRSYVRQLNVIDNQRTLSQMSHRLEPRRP
active: [1] -0.636
inactive: erlotinib 0.271 | [2] 0.057 | [3] 0.053 | [4] 0.19 | [5] 0.029 | [7] -0.014 | [8] -0.038 | [9] 0.18

SH2D1B (UniProt O14796)
inactive: erlotinib -0.294 | [1] -0.059 | [2] -0.218 | [3] -0.098 | [4] 0.057 | [6] -0.228 | [7] -0.406 | [8] -0.036 | [9] 0.028

RNF185 (UniProt Q96GF1)
Sequence of UniProt Q96GF1 (Q96GF1 whole entry, looked up): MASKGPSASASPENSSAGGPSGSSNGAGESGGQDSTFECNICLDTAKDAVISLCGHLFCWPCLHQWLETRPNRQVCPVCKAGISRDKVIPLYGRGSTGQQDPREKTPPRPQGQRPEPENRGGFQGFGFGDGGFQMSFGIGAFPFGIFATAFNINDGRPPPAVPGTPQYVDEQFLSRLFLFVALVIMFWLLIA
inactive: erlotinib -0.054 | [1] -0.006 | [3] 0.009 | [4] 0.136 | [5] 0.026 | [6] 0.133 | [7] -0.007 | [8] 0.457 | [9] -0.031
